Inconclusive results are not listed. Active and inactive are the calls of the source. Unless noted, the call rests on the fitted dose curve.
What was measured:
[1] = molecular target: Glucocorticoid receptor (Homo sapiens) (UniProt P04150); experiment: qHTS assay for small molecule agonists of glucocorticoid receptor signaling (AID 588532; active means well fitted curve in the direction sought with a large enough effect in the signal ratio, with a control signal flat; the % refers to the signal ratio;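 further: 100% = dexamethasone at 0.1 µM and 0% = DMSO only wells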); conditions: HeLa MMTV-bla, beta-lactamase ratio, agonist, 18 h; stronger effect = higher value; percent of dexamethasone control, DMSO zero
Sequence of Glucocorticoid receptor (Homo sapiens) (P04150 whole entry, looked up): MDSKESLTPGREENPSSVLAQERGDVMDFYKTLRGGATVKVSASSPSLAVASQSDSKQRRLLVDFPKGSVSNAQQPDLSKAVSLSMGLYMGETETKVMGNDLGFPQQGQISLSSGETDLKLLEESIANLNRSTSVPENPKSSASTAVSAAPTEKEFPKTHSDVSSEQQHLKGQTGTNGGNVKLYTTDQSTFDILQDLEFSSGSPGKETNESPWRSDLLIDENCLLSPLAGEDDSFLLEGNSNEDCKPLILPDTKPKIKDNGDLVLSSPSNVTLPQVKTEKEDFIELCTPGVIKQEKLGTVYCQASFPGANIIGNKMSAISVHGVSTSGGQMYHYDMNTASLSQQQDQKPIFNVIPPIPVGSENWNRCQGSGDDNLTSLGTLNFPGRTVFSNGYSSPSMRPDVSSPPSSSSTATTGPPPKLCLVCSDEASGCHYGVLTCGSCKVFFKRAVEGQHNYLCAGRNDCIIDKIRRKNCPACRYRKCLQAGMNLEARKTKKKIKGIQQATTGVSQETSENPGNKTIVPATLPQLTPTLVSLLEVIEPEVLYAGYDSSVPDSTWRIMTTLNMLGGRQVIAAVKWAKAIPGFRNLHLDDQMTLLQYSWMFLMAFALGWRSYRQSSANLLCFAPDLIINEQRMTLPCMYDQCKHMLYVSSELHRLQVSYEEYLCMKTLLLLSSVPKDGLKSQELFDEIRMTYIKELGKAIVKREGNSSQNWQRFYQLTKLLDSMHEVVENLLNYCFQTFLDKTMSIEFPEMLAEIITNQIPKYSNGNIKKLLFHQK
How it was run: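 Quantitative HTS using CellSensor MMTV-bla HeLa cells in charcoal/dextran-treated serum; compounds tested up to 92 uM. After 18 h at 37 C, CCF4 dye reported reporter induction.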

[2] = molecular target: Glucocorticoid receptor (Homo sapiens) (UniProt P04150); experiment: qHTS assay for small molecule antagonists of glucocorticoid receptor signaling (AID 588533; active means well fitted inhibition curve with a large enough effect in the signal ratio, with a control signal flat, not every such curve was filed as active; the % refers to the signal ratio;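 further: cells stimulated with 2 nM dexamethasone as agonist; on the % scale 0 is the no-effect control and ±100 the full control effect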); conditions: HeLa MMTV-bla, GRE beta-lactamase ratio, antagonist mode, 18 h; series mostly up to 76.8 µM
How it was run: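 Antagonist-mode qHTS: compound titrations added to GRE-bla HeLa cells, then dexamethasone 2 nM final; 18 h, 37 C. CCF4 FRET fluorescence normalized to dexamethasone and DMSO; IC50 from Hill fit.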

[3] = qHTS assay for small molecule antagonists of peroxisome proliferator-activated receptor delta signaling (AID 588535; active means well fitted inhibition curve with a large enough effect in the signal ratio, with a control signal flat, not every such curve was filed as active; the % refers to the signal ratio; further: potency means the concentration at half of the fitted maximal effect;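 on max response: cells co-treated with a PPAR-delta agonist as stimulator during compound exposure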); conditions: HEK293T PPARd-UAS-bla, beta-lactamase FRET ratio, 18 h; 460 nm channel
How it was run: (§1)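 HEK293T PPAR-delta-UAS-bla cells, 4000/well, 2% charcoal/dextran FBS; 5 h 37 C; cpd titration; 18 h 37 C; CCF4 2 h RT; FI 460/530 nm; Hill fit → IC50, efficacy.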

[4] = molecular target: Peroxisome proliferator-activated receptor delta (Homo sapiens) (UniProt Q03181); experiment: as above; conditions: HEK293T PPARd-UAS-bla, beta-lactamase FRET ratio, 18 h; series mostly up to 76.7 µM
Sequence of Peroxisome proliferator-activated receptor delta (Homo sapiens) (Q03181 whole entry, looked up): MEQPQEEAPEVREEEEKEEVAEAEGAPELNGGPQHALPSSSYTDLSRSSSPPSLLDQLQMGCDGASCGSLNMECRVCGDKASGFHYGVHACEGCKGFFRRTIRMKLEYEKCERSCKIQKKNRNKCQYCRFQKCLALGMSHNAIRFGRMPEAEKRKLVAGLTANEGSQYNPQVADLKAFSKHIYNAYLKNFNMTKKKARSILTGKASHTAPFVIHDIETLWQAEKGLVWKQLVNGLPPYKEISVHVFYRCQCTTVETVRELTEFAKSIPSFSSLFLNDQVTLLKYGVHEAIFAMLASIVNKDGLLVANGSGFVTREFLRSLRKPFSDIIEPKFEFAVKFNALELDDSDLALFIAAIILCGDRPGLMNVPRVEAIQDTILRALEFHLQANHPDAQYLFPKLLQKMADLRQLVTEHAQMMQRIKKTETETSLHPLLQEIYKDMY
How it was run: as §1

[5] = molecular target: Peroxisome proliferator-activated receptor gamma (Homo sapiens) (UniProt P37231); experiment: qHTS assay for small molecule agonists of peroxisome proliferator-activated receptor gamma signaling (AID 588536; active means well fitted curve in the direction sought with a large enough effect in the signal ratio, with a control signal flat, not every such curve was filed as active; the % refers to the signal ratio;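 further: 0% = DMSO basal wells and 100% = rosiglitazone at 2 µM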); conditions: HEK293 PPARg-UAS-bla, beta-lactamase ratio, 16 h, percent of rosiglitazone response, DMSO as zero; series mostly up to 76.7 µM
Sequence of Peroxisome proliferator-activated receptor gamma (Homo sapiens) (P37231 whole entry, looked up): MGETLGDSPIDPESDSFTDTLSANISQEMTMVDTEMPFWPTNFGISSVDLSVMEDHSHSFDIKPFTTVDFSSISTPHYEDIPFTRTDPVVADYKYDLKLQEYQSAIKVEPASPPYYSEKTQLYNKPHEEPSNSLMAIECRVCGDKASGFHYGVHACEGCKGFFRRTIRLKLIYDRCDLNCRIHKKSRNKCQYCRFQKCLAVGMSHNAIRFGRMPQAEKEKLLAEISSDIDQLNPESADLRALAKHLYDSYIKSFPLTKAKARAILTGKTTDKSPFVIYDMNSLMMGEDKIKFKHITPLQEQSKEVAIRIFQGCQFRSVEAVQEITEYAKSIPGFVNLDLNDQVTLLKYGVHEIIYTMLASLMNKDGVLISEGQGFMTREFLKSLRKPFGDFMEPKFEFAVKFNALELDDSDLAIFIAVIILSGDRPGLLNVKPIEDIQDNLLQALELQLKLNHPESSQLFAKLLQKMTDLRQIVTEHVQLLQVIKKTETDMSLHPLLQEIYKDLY
How it was run: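 Ratiometric blue/green fluorescence (405 nm excitation; 460 and 530 nm emission) from CCF4-loaded HEK293 reporter cells serves as signal. Exposure to test compounds lasts 16 h at 37 C in medium containing 1% charcoal/dextran-treated serum.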

[6] = molecular target: Vitamin D3 receptor (Homo sapiens) (UniProt P11473); experiment: qHTS assay for small molecule antagonists of vitamin D receptor signaling (AID 588541); conditions: HEK293T VDR-UAS-bla, beta-lactamase ratio, antagonist mode; series mostly up to 76.7 µM;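 further: receptor activated by calcitriol during compound treatment; on the % scale 0 is the no-effect control and ±100 the full control effect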
Sequence of Vitamin D3 receptor (Homo sapiens) (P11473 whole entry, looked up): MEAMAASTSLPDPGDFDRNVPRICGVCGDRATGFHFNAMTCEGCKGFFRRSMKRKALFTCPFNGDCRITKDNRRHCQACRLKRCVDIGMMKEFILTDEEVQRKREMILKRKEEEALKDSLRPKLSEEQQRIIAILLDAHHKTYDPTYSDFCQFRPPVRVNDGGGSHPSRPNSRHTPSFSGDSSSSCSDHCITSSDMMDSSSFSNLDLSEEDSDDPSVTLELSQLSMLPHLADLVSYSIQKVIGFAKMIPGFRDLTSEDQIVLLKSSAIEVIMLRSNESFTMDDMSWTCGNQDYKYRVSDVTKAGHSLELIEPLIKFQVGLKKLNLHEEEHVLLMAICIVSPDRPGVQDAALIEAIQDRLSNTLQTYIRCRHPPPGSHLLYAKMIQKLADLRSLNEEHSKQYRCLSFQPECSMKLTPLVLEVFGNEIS
How it was run: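 Antagonist-mode beta-lactamase reporter assay: HEK293T VDR-UAS-bla cells were exposed to titrated compound alongside 1-alpha,25-dihydroxyvitamin D3 at 3 nM final for 16 h. Values were normalized to the 50 nM agonist control and DMSO basal, with IC50 and efficacy from Hill equation fits.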

[7] = molecular target: Vitamin D3 receptor (Homo sapiens) (UniProt P11473); experiment: qHTS assay for small molecule agonists of vitamin D receptor signaling (AID 588543); conditions: HEK293T VDR-UAS-bla, beta-lactamase ratio, 16 h; series mostly up to 76.8 µM;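 further: 0% = DMSO basal and 100% = reference agonist control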
How it was run: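 Agonist-mode beta-lactamase reporter: HEK293T VDR-UAS-bla cells in charcoal-stripped 2% FBS, compound series 16 h 37 C, CCF4 2 h RT. EC50 from Hill fit, scaled against DMSO and 50 nM calcitriol control.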

[8] = molecular target: Peroxisome proliferator-activated receptor gamma (Homo sapiens) (UniProt P37231); experiment: qHTS assay for small molecule antagonists of peroxisome proliferator-activated receptor gamma signaling (AID 588537; active means well fitted inhibition curve with a large enough effect in the signal ratio, with a control signal flat, not every such curve was filed as active; the % refers to the signal ratio;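 further: reporter cells co-stimulated with 50 nM rosiglitazone agonist during compound treatment; % of control where 0% means no effect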); conditions: HEK293 PPARg-UAS-bla, beta-lactamase ratio, antagonist mode; series mostly up to 76.8 µM
How it was run: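 Antagonist mode, beta-lactamase reporter in HEK293; charcoal/dextran FBS 1%; 3000 cells/well, 37 C 6-6.5 h; cpd titration + rosiglitazone 50 nM final, 16 h 37 C; CCF4, 2 h RT; 460/530 nm; Hill fit → IC50, efficacy.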

Cc1cc(C)cc(O)c1
inactive: activation [1] -1.28% | outcome [2] | Potency [4] | outcome [5] | outcome [6] | outcome [7]
32.1%: max response [3]

COc1ccc(OC)cc1
inactive: activation [1] -0.922% | outcome [2] | Potency [4] | outcome [5] | outcome [7]
-6.1%: max response [3]

Cc1cccc([N+](=O)[O-])c1C(=O)O
inactive: activation [1] 4.26% | outcome [2] | outcome [5] | outcome [8] | outcome [6] | outcome [7]
7.62%: max response [3]

Cc1ccc(C)o1
inactive: activation [1] -6.27% | outcome [2] | outcome [5] | outcome [6] | outcome [7]
-8.16%: max response [3]

Cc1cc(C)cc(N)c1
-0.443%: max response [3]
inactive: activation [1] -0.353% | outcome [2] | outcome [5] | outcome [8] | outcome [6] | outcome [7]

C=CCCC
inactive: activation [1] 5.54% | outcome [2] | Potency [4] | outcome [6] | outcome [7]
0.0312%: max response [3]

CN(C)c1cccc(O)c1
-10%: max response [3]
inactive: activation [1] -1.05% | outcome [2] | Potency [4] | outcome [5] | outcome [7]

Nc1cccc(S(=O)(=O)O)c1
-7.97%: max response [3]
inactive: activation [1] -6.32% | outcome [2] | Potency [4] | outcome [5] | outcome [7]

CC(=O)Nc1ccc(C)cc1
-10.7%: max response [3]
inactive: activation [1] 8.72% | outcome [2] | Potency [4] | outcome [5] | outcome [7]

Cc1cc(C2(c3cc(C)c(O)cc3C)OS(=O)(=O)c3ccccc32)c(C)cc1O
inactive: activation [1] 3.46% | outcome [2] | outcome [5]

CCC(C)(C)OC
12.9%: max response [3]
inactive: activation [1] -0.431% | outcome [2] | outcome [5] | outcome [8]

O=Nc1ccc(NO)cc1
-72.9%: max response [3]
inactive: activation [1] 5.11% | outcome [2] | outcome [5] | outcome [6] | outcome [7]
active: Potency [4] 12.6 µM

Nc1cccc2c(=O)[nH][nH]c(=O)c12
inactive: activation [1] 0.411% | outcome [2] | outcome [5] | outcome [8]
-7.57%: max response [3]

OC(CCl)CCl
inactive: activation [1] 14.2% | outcome [2] | outcome [5] | outcome [8] | outcome [6]

Clc1cc(Cl)cc(Cl)c1
inactive: activation [1] 5.2% | outcome [2] | Potency [4] | outcome [5] | outcome [7]
-6.75%: max response [3]

COCCOC(=O)c1ccccc1C(=O)OCCOC
inactive: activation [1] -0.475% | outcome [2] | outcome [5] | outcome [8] | outcome [6] | outcome [7]
-2.63%: max response [3]

CC=O
23.9%: max response [3]
inactive: activation [1] -2.95% | outcome [2] | Potency [4] | outcome [5] | outcome [7]

O=[N+]([O-])c1cccc(C(F)(F)F)c1
inactive: activation [1] -5.05% | outcome [2] | outcome [5] | outcome [8] | outcome [6] | outcome [7]

Cc1c(N)cccc1N
-12.4%: max response [3]
inactive: activation [1] -2.97% | outcome [2] | Potency [4] | outcome [6] | outcome [7]

C[C@@H]1O[C@@H](O[C@@H]2[C@@H](O)[C@H](OCCc3ccc(O)c(O)c3)O[C@H](CO[C@@H]3O[C@H](CO)[C@@H](O)[C@H](O)[C@H]3O)[C@H]2OC(=O)/C=C/c2ccc(O)c(O)c2)[C@H](O)[C@H](O)[C@H]1O
20.8%: max response [3]
inactive: activation [1] 2.75% | outcome [2] | Potency [4] | outcome [5] | outcome [7]

CCOCC(=O)O
-19%: max response [3]
inactive: activation [1] 2.71% | outcome [2] | outcome [5] | outcome [8] | outcome [6]

CC(=O)c1cccc([N+](=O)[O-])c1
inactive: activation [1] 1.38% | outcome [2] | outcome [5] | outcome [6] | outcome [7]
13.5%: max response [3]

Cc1ccccc1C=O
inactive: outcome [2] | outcome [5] | outcome [6] | outcome [7]

CCOC(=O)OCC
inactive: outcome [2] | outcome [5] | outcome [8] | outcome [7]

CC(C)CCOC(=O)/C=C/c1ccccc1
inactive: Potency [4] | outcome [5]
17.3%: max response [3]

CCCCOCCOCCSC#N
34.7%: max response [3]
inactive: outcome [2] | Potency [4] | outcome [5] | outcome [6]

C=Cc1ccccn1
inactive: outcome [2] | outcome [5] | outcome [8] | outcome [7]

CC(=O)OC(C)=O
inactive: outcome [2] | outcome [5] | outcome [8] | outcome [6]

CCCCCCCCC
3.26%: max response [3]
inactive: outcome [2] | Potency [4] | outcome [5] | outcome [8] | outcome [6] | outcome [7]

C=Cc1ccc(C=C)cc1
inactive: outcome [2] | Potency [4] | outcome [5] | outcome [6] | outcome [7]
-5.46%: max response [3]

c1ccc2c(c1)ccc1ncccc12
23.6%: max response [3]
inactive: outcome [2] | outcome [5]
